KB-V1 cytotox = qHTS assay for MDR1-selective chemotherapeutics: Primary screen using the drug-selected MDR subline cells KB-V1; AID 1347076, 2019; 3.4% of 400,000 active; KB-V1 MDR cells viability, CellTiter-Glo, 72 h; Potency, µM (series often up to 46.1 µM), usual class: cytotoxic; further: potency means the concentration at half of the fitted maximal effect; on the % scale 0 is the no-effect control and ±100 the full control effect; nearly all actives have a fitted effect of over 60% in size
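Readout: CellTiter-Glo luminescence, 10 min after addition. Cells: KB-V1 MDR subline, 72 h at 37 degrees C with compound. Analysis: corrected, normalized data fitted to concentration-effect curves.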
IL-1B inflam inh = qHTS for Inhibitors of Inflammasome Signaling: IL-1-beta AlphaLISA Primary Screen; THP-1 LPS/ATP IL-1B secretion, AlphaLISA, 16 h; stronger effect = lower value; activity change, % at 57.5 µM; 4.7% of 360,000 active; in the data active means activity change below about -50%; inconclusive means mostly about -30% to -49%; further: on the % scale 0 is the no-effect control and ±100 the full control effect
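Secreted IL-1B measured by AlphaLISA bead assay after 16 h compound exposure of THP-1 cells; compounds (final up to 57.5 uM) added 1 h before LPS (250 ng/mL) and ATP (1.25 mM) stimulation; lower signal means less secretion.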
SW480 rerep = A quantitative high throughput screen for small molecules that induce DNA re-replication in SW480 colon adenocarcinoma cells. SW480 DNA re-replication, Hoechst DNA content imaging, 48 h. Potency, µM (doses to about 46.1 µM), without a hit: at the highest dose re-replication activation, actives largely listed as activators. 1.8% of 340,000 active. AID 624297, 2012; further: potency means the concentration at half of the fitted maximal effect; % of control where 0% means no effect; nearly all actives have a fitted effect of over 55% in size
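Readout is total intensity of Hoechst-stained nuclei, excited at 405 nm and collected at 500-530 nm. Compound treatment lasted 48 hr at 37 C in 5% CO2 before staining.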
KB-3-1 tox = qHTS assay for MDR1-selective chemotherapeutics: Primary screen using the parental adenocarcinoma cell KB-3-1; Potency, µM (highest dose often 46.1 µM), most hits filed as cytotoxic; KB-3-1 viability, CellTiter-Glo ATP luminescence, 72 h; 1.4% of 400,000 active; further: potency means the concentration at half of the fitted maximal effect; on the % scale 0 is the no-effect control and ±100 the full control effect; nearly all actives have a fitted effect of over 60% in size
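Viability of parental KB-3-1 cells, measured by CellTiter-Glo luminescence, followed a 72 h incubation at 37 °C with pinned compounds in phenol-red-free DMEM containing 10% FBS.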
MCF10A rereplic = A quantitative high throughput screen for small molecules that induce DNA re-replication in MCF 10a normal breast cells; 2.9% of 350,000 active; Potency, µM (doses to about 46.1 µM), for the others: at the top dose activity, positive = re-replication, hits mostly activators; MCF 10A DNA re-replication, Hoechst nuclear intensity, 48 h; AID 624296, 2012; further: potency means the concentration at half of the fitted maximal effect; % of control where 0% means no effect; nearly all actives have a fitted effect of over 50% in size
The depositor's hits bear a star; i = inactive; ? = inconclusive; . = not tested or not shown; ! = repeats disagree; [ ] = another dose, or the depositor's remark. An excerpt weighted towards active compounds, which were near 9.9% of everything screened. Unless noted, the call rests on the fitted dose curve; in most records, active means well fitted curve in the direction sought with a large enough effect; inconclusive means small, poorly fitted or top-dose-only effect, or another doubt; inactive means no such curve, though single readings can be large; an effect the other way counts as inactive or inconclusive.

SMILES	KB-V1 cytotox	IL-1B inflam inh	SW480 rerep	KB-3-1 tox	MCF10A rereplic
CCN1C(=O)C(c2ccc(O)cc2)(c2ccc(O)cc2)c2ccccc21	i	-94*	-92%	i	21%
CCCSC1=N/C(=C/c2ccsc2)C(=O)N1c1ccccc1	i	7	-8%	i	-5%
COc1ccc(Nc2nc(-c3ccncc3)nc3ccccc23)cc1	?	-7	18µM*	i	?
Cn1cnnc1SCCNS(=O)(=O)c1cccc([N+](=O)[O-])c1	.	-2	-1%	.	-1%
CC(C)C(=O)C1=Cc2cc([N+](=O)[O-])ccc2OC1N1CCOCC1 (stereo not given)	i	-16	-5%	i	?
COc1ccc(NC(=S)NNC(=O)C2CC2c2ccc(C)cc2)cc1 (stereo not given)	i	0	18µM*	i	?
O=[N+]([O-])c1ccc(CN2CCN(c3nc4ccccc4s3)CC2)cc1	i	-18	-14%	i	-1%
Cc1cc2c(cc(C(=O)OCC(=O)NCc3cccs3)n2C(C)C)o1	?	14	8.2µM*	9.2µM*	2.9µM*
CNc1nc(NCc2ccco2)c2ccccc2n1	i	.	.	?	.
CC1CCCCC1NC(=O)C1CCCN(S(=O)(=O)c2ccc(-n3cnnn3)cc2)C1 (stereo not given)	i	-9	10%	i	3%
Cc1csc(SCC(=O)Nc2cc([N+](=O)[O-])ccc2F)n1	i	95	?	?	?
COc1ccc(-c2ccc(=O)n(CC(=O)Nc3ccccc3C(F)(F)F)n2)cc1	i	.	.	i	.
COc1nc(/C=C/N(C)C)c([N+](=O)[O-])c(OC)n1	i	0	-1%	i	6.5µM*
c1ccc(CN2CCN(c3ncnc4c3[nH]c3ccccc34)CC2)cc1	2.6µM*	-95*	1%	18µM*	21µM*
O=[N+]([O-])c1ccc2nc(SCc3ccccc3Cl)sc2c1	i	2	19%	i	13µM*
CNc1ccccc1C(=O)OC(C)C(=O)Nc1ccc(Cl)cn1 (stereo not given)	.	-75*	?	.	?
O=C1C(Cl)=C(NCc2cccnc2)C(=O)c2ccccc21	?	-101*	?	?	?
CCCCCCCCCCCCCCCCCCCCCCO	.	.	0%	.	2%
CC(C)N1C(=O)S/C(=C/c2ccc(Sc3nc4ccccc4[nH]3)o2)C1=O	23µM*	-79*	?	?	?
Cc1ccc(C)n1-c1nnc(N2CCCC(C(=O)NCc3ccc(F)cc3)C2)s1 (stereo not given)	i	.	.	i	.
CCCCCOc1ccc(Cn2c(=O)oc3ccccc32)cc1	i	.	.	i	.
CC(=O)N(CCc1ccccc1)Cc1cc2ccc(C)c(C)c2[nH]c1=O	?	-11	1%	i	-4%
COc1ccc(-c2cn(-c3ccccc3)c3[n+]2CCS3)cc1	i	-11	-7%	3.3µM*	20%
CCc1ccc(NC(=O)C(CC)n2nnc(C(=O)OC)c2C(=O)OC)cc1 (stereo not given)	i	.	.	i	.
Cc1cccc2cc3c(nc12)SC(=NCC1CCCO1)N(Cc1ccco1)C3 (stereo not given)	i	-100*	5.8µM*	i	?
SMILES	KB-V1 cytotox	IL-1B inflam inh	SW480 rerep	KB-3-1 tox	MCF10A rereplic
COc1ccc(N/C=C/C(=O)c2ccc(OC)c(OC)c2)cc1	?	-14	12%	i	21µM*
CC(OCC(O)CN(C)CCOc1ccccc1)c1ccc(Cl)cc1 (stereo not given)	16µM*	-19	-1%	i	-1%
COc1ccc(OCC(=O)N(Cc2cccc(OC)c2)C2CCS(=O)(=O)C2)cc1 (stereo not given)	i	.	.	i	.
CC1CCc2c(sc3nnn(CC(=O)Nc4cccc(C(F)(F)F)c4)c(=O)c23)C1 (stereo not given)	i	.	.	i	.
CC(=O)Nc1ccc(C(=O)CN2C(=O)CSC2=O)cc1	i	-6	0%	i	0%
COc1ccc(-n2c(C)cc(C(=O)CSc3ccc(NC(C)=O)cc3)c2C)cc1	?	10	13%	i	16µM*
COc1ccc(C)cc1S(=O)(=O)Nc1ccc2c(c1)OCO2	i	24	-1%	i	30%
COCCN(C(=O)c1ccco1)c1nnc(-c2ccc(OC)c(OC)c2)s1	i	-59*	-1%	i	-2%
Cc1cc(=O)oc2c1ccc1oc(/C(=N/O)c3ccccc3)c(C)c12	21µM*	-74*	-6%	?	?
N=C(N)SCc1ccccc1Cl	i	-80*	?	i	?
O=C(Nc1ccccc1)N1CCN(c2cccc(C(F)(F)F)c2)CC1	?	-50*	-7%	i	-8%
COc1cc([N+](=O)[O-])cc(/C=N/NC(=O)c2ccc(NC(=O)c3ccc(C)cc3)cc2)c1O	i	73	?	5.2µM*	18%
CCOc1ccc(NC(=S)N2CCCN(Cc3cccc(Cl)c3)C2)cc1	i	-61*	?	i	?
CCN(c1ccccc1)S(=O)(=O)c1ccc(OC)c(NC(=O)Cc2ccccc2OC)c1	i	0	-33%	?	10%
CN(C)CCNc1ccc(-c2nn(C)c(=O)c3ccccc23)cc1[N+](=O)[O-]	23µM*	-4	-4%	?	-1%
CC(=O)c1c(N2CCN(c3cccc(Cl)c3)CC2)nc(=S)n(-c2ccccc2)c1C	i	-102*	-2%	i	-4%
CC1=NN(C(=O)Cn2nc([N+](=O)[O-])c(Br)c2C)C(O)(C(F)(F)F)C1 (stereo not given)	i	11	2%	i	5%
CN(C)c1ccc(/C=C/c2ccc3ccccc3[n+]2C)cc1	?	-107*	2.3µM*	0.33µM*!	?
COC(=O)[C@]1(C)N[C@H](CN(C)C(=O)Nc2ccc(OC)cc2)[C@@H]2C(=O)N(Cc3ccccc3)C(=O)[C@@H]21	i	-4	37%	i	-36%
CCS(=O)(=O)c1nnnn1-c1ccccc1S(C)(=O)=O	i	-97*	?	i	?
Cc1ccc(N=C2SC(C(=O)O)CC(=O)N2C)cc1C (stereo not given)	i	10	-19%	i	-8%
COCCNC(=O)C1(C)CCCN(C(=O)c2ccc(F)c(Cl)c2)C1 (stereo not given)	i	16	.	i	.
COc1ccc(Cn2cc(C(=O)c3ccc(C)c(C)c3)c(=O)c3ccccc32)cc1	i	.	.	i	.
CCOc1ccc(Nc2cc(C)nc3c(C)cccc23)cc1	?	-63*	1%[9.22 µM]	i	12%

Assay outcomes from PubChem.
